Assay results published in PubChem BioAssay.
The source made the active and inactive calls. Unless noted, how the calls were made is not given here.

Key:
[1] = system: Wnt5a (protein binding on small-molecule microarray); test: small molecules binding Wnt5a protein – biophysical, small-molecule microarray, 635/667 nm fluorescence, primary screen (AID 1142); settings: 635 nm fluorescence, higher = more signal;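 further: fluorescence read at 667 nm with signal to noise per printed feature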
[2] = ATP-based viability of Huh7 replicon cells – cell-based, CellTiter-Glo luminescence, basal, 48 h, cytotoxicity control for HCV replication inhibitor project, primary screen (AID 1143); settings: higher = more signal, called active from +8 up or from −8 down;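 further: Huh7 hepatoma cells carrying a hepatitis C replication reporter with no stimulus; test concentration not given here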
[3] = Pseudomonas biofilm growth suppression – PAO1 strain, BacTiter-Glo luminescence, LB-PBS, primary screen (AID 1144); settings: P. aeruginosa PAO1 biofilm, 12 h, higher = more signal
[4] = basal CRE-LacZ reporter activity in PC12 – cell-based, unstimulated, primary screen (AID 1145); settings: no forskolin, luminescence, 4.5 h, higher = more signal, called active from +8 up or from −8 down
[5] = forskolin-driven CRE-LacZ activity in PC12 – cell-based, CRE-LacZ reporter, forskolin-stimulated, primary screen (AID 1146); settings: luminescence, 4.5 h, higher = more signal, called active from +8 up or from −8 down;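 further: PC12 cells with 6xCRE LacZ reporter stimulated by forskolin 10 µM; beta-galactosidase reporter signal reflecting CREB driven transcription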
[6] = molecular target: Streptavidin (Streptomyces avidinii) (UniProt P22629); test: compounds binding control protein streptavidin – biophysical, small-molecule microarray, 635/667 nm fluorescence, artefact control for SMM compound annotation, primary screen (AID 1147); settings: higher = more signal;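 further: signal reflects streptavidin binding to arrayed compounds as a control protein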
Chain of Streptavidin (Streptomyces avidinii) (P22629 whole entry, looked up): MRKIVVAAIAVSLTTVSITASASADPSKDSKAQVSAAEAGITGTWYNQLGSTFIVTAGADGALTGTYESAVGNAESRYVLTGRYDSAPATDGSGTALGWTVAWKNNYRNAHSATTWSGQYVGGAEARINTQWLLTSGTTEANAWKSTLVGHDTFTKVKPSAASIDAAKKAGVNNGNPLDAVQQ

[7] = probe aInhba binding on compound microarray – biochemical, small-molecule microarray, 635/667 nm fluorescence, primary screen (AID 1148); settings: higher = more signal;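 further: score merges 667nm spot fluorescence with signal-to-noise for antibody binding to printed compounds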
Torsin-1A (Homo sapiens) [8] = molecular target: Torsin-1A (Homo sapiens) (UniProt O14656); test: TOR1A wild-type binding on microarray – cell lysate, small-molecule microarray, lysate, 635/667 nm, primary screen (AID 1149); settings: COS7 hTOR1A-WT lysate, 635 nm fluorescence, higher = more signal
Chain of Torsin-1A (Homo sapiens) (O14656 whole entry, looked up): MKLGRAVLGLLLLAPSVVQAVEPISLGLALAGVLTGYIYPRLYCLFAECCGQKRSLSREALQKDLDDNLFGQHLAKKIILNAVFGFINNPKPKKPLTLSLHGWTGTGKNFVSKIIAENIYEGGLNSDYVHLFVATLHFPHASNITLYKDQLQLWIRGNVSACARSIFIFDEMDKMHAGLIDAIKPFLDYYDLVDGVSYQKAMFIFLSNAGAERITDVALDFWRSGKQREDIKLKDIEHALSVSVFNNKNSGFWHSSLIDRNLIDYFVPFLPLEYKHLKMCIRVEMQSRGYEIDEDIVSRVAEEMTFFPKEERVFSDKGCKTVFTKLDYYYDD

Torsin-1A (Homo sapiens) [9] = molecular target: Torsin-1A (Homo sapiens) (UniProt O14656); test: torsin A mutant lysate binding on microarrays – cell lysate, small-molecule microarray, COS7 lysate, 635/667 nm fluorescence, primary screen (AID 1150); settings: COS7 hTOR1A mutant lysate, 635 nm fluorescence, higher = more signal;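 further: score pools 667 nm emission and signal to noise measuring lysate protein binding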
[10] = system: Sonic hedgehog protein (Shh); test: Sonic hedgehog microarray binding compounds – biochemical, small-molecule microarray, 635/667 nm fluorescence, primary screen (AID 1151); settings: 635 nm fluorescence, higher = more signal;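 further: Shh protein binding to compounds spotted on small-molecule microarray slides; score combines spot fluorescence intensity with signal-to-noise across triplicate slides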

SMILES | composite z-score [1] | z-score [2] | z-score [3] | z-score [4] | z-score [5] | composite z-score [6] | composite z-score [7] | composite z-score (Torsin-1A (Homo sapiens) [8]) | composite z-score (Torsin-1A (Homo sapiens) [9]) | composite z-score [10]
COC(=O)[C@@]1(Cc2ccccc2)[C@H]2c3cc(C(=O)N(C)C)n(Cc4ccc(C)o4)c3C[C@H]2CN1C(=O)c1ccccc1 | 1.28 | -4.01 (inactive) | -0.142 (inactive) | -0.185 (inactive) | 0.2 (inactive) | 2.31 | 1.44 | 0.125 | 0.751 | 0.406
O=C(O)[C@@H]1C[C@@H]2C(=O)N3CCC[C@H]3C(=O)N2[C@@H]1c1ccc(O)cc1 | 0.357 | -2.79 (inactive) | 0.235 (inactive) | 0.0205 (inactive) | -1.18 (inactive) | 0.262 | 0.0586 | 0.746 | 0.643 | 1.61
CCOC(=O)C[C@H]1[C@H](OC(=O)c2ccc(C(=O)c3ccccc3)cc2)[C@@H](NC(=O)CC(C)C)c2cc(OCCCO)ccc2N1C(=O)c1ccccc1 | 0.154 | -0.133 (inactive) | -0.367 (inactive) | 3.01 (inactive) | -0.443 (inactive) | 1.17 | -0.0131 | 0.125 | 0.442 | 1.32
CCOC(=O)C1=CC[C@@H](c2ccccc2F)N(S(=O)(=O)c2ccc(C)cc2)[C@H]1c1ccccc1 | 0.483 | -3.92 (inactive) | 0.0947 (inactive) | 0.827 (inactive) | 0.649 (inactive) | 0.872 | -0.045 | 0.263 | 0.388 | 0.649
CCOC(=O)C[C@H]1[C@H](OC(=O)c2ccccc2-c2ccccc2)[C@@H](NC(=O)c2ccc3ccccc3c2)c2cc(OCCCO)ccc2N1C(=O)c1ccccc1 | 0.331 | -0.399 (inactive) | 1.6 (inactive) | 2.94 (inactive) | -0.0955 (inactive) | 0.157 | 0.102 | 0.0464 | 0.472 | 0.536
CN(C)C(=O)[C@@]1(Cc2ccccc2)N=C(c2ccc(OCCCO)cc2)O[C@H]1c1ccccc1 | 0.87 | -3.42 (inactive) | -0.315 (inactive) | 0.195 (inactive) | -0.925 (inactive) | 1.29 | 0.715 | 0.435 | 0.0678 | 0.141
CC1CC/C=C\[C@H]2OC34C=CCN(c5ccc6ccccc6c5)C(=O)[C@H]3N(CCCO)C(=O)[C@@H]4C2C(=O)O1 (stereo not given in full) | -1.1 | 0.0518 (inactive) | 1.57 (inactive) | 0.191 (inactive) | 0.234 (inactive) | -1.1 | -0.293 | -2.88 | -1.47 | -0.749
COCCCNC(=O)[C@@H]1c2ccccc2C(=O)N(C(C)C)[C@H]1c1ccc(CO)cc1 | 0.389 | -0.293 (inactive) | 0.701 (inactive) | -0.179 (inactive) | 0.312 (inactive) | -0.337 | -0.045 | -0.17 | 0.0072 | 0.499
CS(=O)(=O)CCOC(=O)C1=CC(CCCO)=CC(c2ccc(CN3CCCC3)cc2)N(Cc2sc3ccccc3c2Cl)C=C1C(=O)OCCS(C)(=O)=O (stereo not given) | 0.689 | -1.29 (inactive) | 1.13 (inactive) | 2.08 (inactive) | 0.274 (inactive) | 2.48 | 0.794 | 1.4 | 2.18 | 1.18
C=CCNC(=O)[C@H]1[C@@H]2C(=O)O[C@@H](c3ccccc3)[C@@H](c3ccccc3)N2[C@@H](c2ccccc2OCCO)[C@]12C(=O)N(C(=O)OCCOC)c1ccc(C#CC3(O)CCCCCC3)cc12 | 0.358 | -5.57 (inactive) | -0.717 (inactive) | -0.258 (inactive) | 0.347 (inactive) | -0.139 | 0.0566 | 0.216 | 0.647 | 1.57
Cc1ccc(NN2C(C(O)c3c(F)cccc3Cl)C=CC3C(=O)N(C4CCCCC4)C(=O)C32)cc1 (stereo not given) | 0.361 | -3.26 (inactive) | -0.933 (inactive) | -0.0787 (inactive) | 0.355 (inactive) | 1.75 | -0.0675 | 0.0334 | 0.448 | -0.216
COC(=O)C(CC#Cc1ccc2c(c1)[C@]1(C(=O)N2)[C@H](c2ccc(O)cc2)N2[C@H](c3ccccc3)[C@H](c3ccccc3)OC(=O)[C@H]2[C@@H]1C(=O)NC[C@H](O)c1ccccc1)C(=O)OC | 0.0209 | -0.075 (inactive) | 0.221 (inactive) | -0.0566 (inactive) | -0.0638 (inactive) | 0.379 | 0.0769 | -0.207 | 0.276 | 1.68
C=CCN1C(=O)[C@]2(CCS(=O)(=O)c3ccccc3)N=C(c3ccc(OCCCO)cc3)O[C@@H]2c2ccccc21 | 0.782 | -3.58 (inactive) | -0.492 (inactive) | 1.8 (inactive) | -1.11 (inactive) | 0.479 | 0.0841 | 0.659 | 0.573 | 1.65
OCCCC1=CC(c2ccc(CN3CCCC3)cc2)N(Cc2cc3c(cc2Br)OCO3)CC1 (stereo not given) | 0.268 | -1.1 (inactive) | -0.808 (inactive) | -0.932 (inactive) | 0.821 (inactive) | 0.0246 | -0.152 | 0.763 | 0.585 | 1.04
